BoNT F protease – BoNT/F light chain protease inhibitors, primary screen, biochemical, flow cytometry, MLPCN library | AID 588497, 2011 | 360,000 tested, 0.22% active | inhibition, % at 10 µM | Multiplex microsphere protease cleavage assay | Botulinum neurotoxin type F light chain protease (Clostridium botulinum); in the data active means inhibition above about 35%, passing the limit was not always enough; inconclusive means no clear call, values can overlap the other calls
TcdB GH inh – TcdB glycohydrolase inhibitors, primary screen, biochemical, single point, plate reader; 350,000 tested, 0.24% active; TcdB glycohydrolase enzymatic assay; inhibition, % at 9.99 µM; AID 652162, 2013; Toxin B (Clostridioides difficile), P18177; in the data active means inhibition above about 10%
Autofluor counter – compound fluorescence in toxin protease inhibitor counterscreen. 360,000 tested, 3.1% active. fluorescence intensity (test concentration not listed). AID 624483. compound autofluorescence counterscreen, microsphere flow cytometry; active compounds read high; in the data active means fluorescence intensity above about 16000; inconclusive means no clear call, values can overlap the other calls
BoNT A protease – BoNT/A light chain protease inhibitors, primary screen, biochemical, flow cytometry, MLPCN library. Botulinum neurotoxin type A light chain protease (Clostridium botulinum A str. ATCC 3502). multiplex microsphere protease substrate cleavage. inhibition, % at 10 µM. 360,000 tested, 0.17% active. AID 588499, 2011
Anthrax LF inh2 – Bacillus anthracis LF protease inhibitors, primary screen, biochemical, multiplex microsphere, MLPCN library | Lethal factor (Bacillus anthracis), P15917 | multiplex microsphere protease cleavage assay | inhibition, % at 10 µM | 360,000 tested, 0.12% active | AID 588501, 2011
Each line names hits and unclear results; the compound was inactive in the other large screens. Shown is part of a subset that was picked to be rich in hits. Unless noted, no stated cut-off is given here; in the data, active means inhibition above about 30%; inconclusive means no clear call, values can overlap the other calls; inactive means below that.

C[C@@H]1CCCCO[C@H](CN(C)C(=O)Nc2ccc(F)cc2)[C@H](C)CN([C@H](C)CO)C(=O)c2cc(NC(=O)c3ccccc3)ccc2O1	none (no result: BoNT F protease, Autofluor counter, BoNT A protease, Anthrax LF inh2)
COc1ccc(S(=O)(=O)N(C)C[C@@H]2Oc3ccc(NC(=O)C4CCCCC4)cc3C(=O)N([C@H](C)CO)C[C@H]2C)cc1	none (no result: BoNT F protease, Autofluor counter, BoNT A protease, Anthrax LF inh2)
CC1(C)CC(=O)C=C(Nc2cc(-c3ccccc3)[nH]n2)C1	Autofluor counter 21249 (no result: TcdB GH inh)
Cc1cc(C(=O)Nc2ccon2)c(C)o1	none
COc1ccc(NC(=O)Cn2nc(C(F)(F)F)c3c2CCCC3)c(OC)c1	Autofluor counter 21156, BoNT A protease inconclusive (no result: TcdB GH inh)
COc1ccc(Br)cc1C(=O)Nc1ccccc1-c1ccccc1	Autofluor counter 28074
Cc1ccc([N+](=O)[O-])cc1NC(=S)NC(=O)CC(C)(C)C	Autofluor counter 19100 (no result: TcdB GH inh)
O=C(N/N=C/c1ccc(Cl)c([N+](=O)[O-])c1)c1ccc2nc[nH]c2c1	none (no result: TcdB GH inh)
COC(=O)C1=C(CSCc2ccccc2)NC(=O)NC1c1cc(C)ccc1C (stereo unspecified)	none
COc1ccc(C#Cc2ccc([C@H]3[C@@H](CO)N4C(=O)CN(C(=O)c5cccnc5)C[C@H]34)cc2)cc1	none (no result: BoNT F protease, Autofluor counter, BoNT A protease, Anthrax LF inh2)
COc1ccc(S(=O)(=O)Cc2ccc(C(=O)N3CCC4(CC3)OCCO4)o2)cc1	Autofluor counter 19527 (no result: TcdB GH inh)
CCC(C(=O)NC1CCCC1)N(Cc1ccco1)C(=O)Cn1nnc(-c2ccc(C)cc2)n1 (stereo unspecified)	Autofluor counter 19503 (no result: TcdB GH inh)
CC(=O)c1ccc(N2CCN(C(=S)Nc3ccccc3)CC2)cc1	none (no result: TcdB GH inh)
COc1ccc(CNC(=O)Cn2nc(C(F)(F)F)c3c2CCC3)cc1	none (no result: TcdB GH inh)
CCCOc1ccc2c(=O)c(N3C(=O)c4ccccc4C3=O)c(C)oc2c1	Autofluor counter 20166 (no result: TcdB GH inh)
CCOc1ccc(CCNC(=O)COC(=O)c2cccnc2OCC)cc1OCC	Autofluor counter 16322 (no result: TcdB GH inh)
Cc1ccccc1OCCSc1nnc(-c2ccncc2)n1C	Autofluor counter 19279 (no result: TcdB GH inh)
COc1cccc(C(=O)Nc2ccc(NC(C)=O)cc2)c1	Autofluor counter 22073, BoNT A protease inconclusive (no result: TcdB GH inh)
C=CCOC(=O)[C@@H]1[C@H]2C(=O)O[C@H](c3ccccc3)[C@H](c3ccccc3)N2[C@H](c2ccc(OCCOC(=O)[C@@H]3C[C@@H]4C(=O)N[C@@H](Cc5ccccc5)C(=O)N4[C@@H]3c3ccc(O)cc3)cc2)[C@@]12C(=O)Nc1ccccc12	none (no result: BoNT F protease, Autofluor counter, BoNT A protease, Anthrax LF inh2)
COCC#Cc1cnc2c(c1)C(=O)N([C@@H](C)CO)C[C@@H](C)[C@H](CN(C)C(=O)c1ccc3c(c1)OCO3)O2	none (no result: BoNT F protease, Autofluor counter, BoNT A protease, Anthrax LF inh2)
CCc1noc(C)c1C(=O)OCC(=O)c1ccc(OC)c(OC)c1	none
COc1ccc(-n2c(=O)c3ccccc3n(CC(=O)NC3CCCC3)c2=O)c(OC)c1	Autofluor counter 21567 (no result: TcdB GH inh)
COC(=O)c1ccccc1NC(=O)C1CCC(=O)N1S(=O)(=O)c1ccc(C)cc1 (stereo unspecified)	Autofluor counter 16363, BoNT A protease inconclusive
O=C(O)c1ccccc1C(=O)Nc1cccc([N+](=O)[O-])c1	BoNT F protease inconclusive
O=C(Nc1ccon1)c1ccc2c(c1)OCO2	Autofluor counter 16433, BoNT A protease inconclusive (no result: TcdB GH inh)
CC=Cc1ccc2n(c1=O)C[C@H]1[C@H](CO)[C@@H](C(=O)N[C@H](C)c3ccccc3)[C@@H]2N1Cc1ccccc1 (mixture of isomers)	none (no result: BoNT F protease, Autofluor counter, BoNT A protease, Anthrax LF inh2)
C[C@@H]1CN([C@@H](C)CO)C(=O)c2cc(C3=CCCC3)cnc2O[C@@H]1CN(C)C(=O)c1ccc2c(c1)OCO2	none (no result: BoNT F protease, Autofluor counter, BoNT A protease, Anthrax LF inh2)
Cc1ccc(C(=O)CSc2nc3ccccc3c(=O)[nH]2)cc1	Autofluor counter 21593 (no result: TcdB GH inh)
CCOC(=O)c1sc(=S)n(-c2ccccc2)c1SC	Autofluor counter 21506 (no result: TcdB GH inh)
CCc1cc(C(=O)NNC(=S)NC(C)c2ccccc2)cs1 (stereo unspecified)	Autofluor counter 16961
O=C(OCCCN=C1NS(=O)(=O)c2ccccc21)c1ccc(F)cc1	none (no result: TcdB GH inh)
CC(=O)Nc1ccc(-c2cn3c(n2)SCC3)cc1	none
C[C@H](CO)N1C[C@H](C)[C@H](CN(C)Cc2ccc(C(F)(F)F)cc2)Oc2ccc(NC(=O)C3CCCCC3)cc2CC1=O	none (no result: BoNT F protease, Autofluor counter, BoNT A protease, Anthrax LF inh2)
CN(CCc1ccccn1)C(=O)Nc1ccc(Cl)cc1	Autofluor counter 17188 (no result: TcdB GH inh)
O=C(Nc1ccccc1)c1cc(-n2cnnc2)ccc1Cl	none (no result: TcdB GH inh)
CO[C@@H]1CN(C)C(=O)c2cc(NS(C)(=O)=O)ccc2OC[C@H](C)NC[C@H]1C	none (no result: BoNT F protease, Autofluor counter, BoNT A protease, Anthrax LF inh2)
CNC(=O)c1cc2c(s1)CCCCCC2	none (no result: TcdB GH inh)
Cc1c(NC(=O)C(C)OC(=O)CCc2ccccc2)c(=O)n(-c2ccccc2)n1C (stereo unspecified)	none
Cc1ccc(CS(=O)(=O)Cc2ccc(C(=O)NCCCN3CCOCC3)o2)cc1	none
Cc1ccc(NC(=O)c2csc(-c3ccccc3)c2C)cc1	Autofluor counter 23926 (no result: TcdB GH inh)
COc1cccc(NC(=S)NCc2ccc3c(c2)cc(C)n3C)c1	BoNT A protease 54
COC(=O)Cn1c(=NC(=O)c2cc(-c3cccs3)nc3ccccc23)sc2cc(S(N)(=O)=O)ccc21	BoNT A protease 38
C=CCOC(=O)C1CC=CCC1C(=O)Oc1ccc(F)cc1F (stereo unspecified)	Autofluor counter 24043, BoNT A protease inconclusive
Cc1ccc(OC(=O)c2ccc(N3CCOCC3)c([N+](=O)[O-])c2)cc1	Autofluor counter 19491 (no result: TcdB GH inh)
COc1ccc(Br)cc1C(=O)Nc1ccc(O)cc1	TcdB GH inh 24.2
CCCCCOc1ccc(C(=O)CCN2CCOCC2)cc1	none
O=C1N/C(=C/c2cccn2-c2ccc(F)cc2)C(=O)N1Cc1ccccc1	Autofluor counter 23854, BoNT A protease inconclusive (no result: TcdB GH inh)
C[C@@H]1CCCCO[C@H](CN(C)S(=O)(=O)c2ccccc2)[C@H](C)CN([C@@H](C)CO)C(=O)c2cc(NS(=O)(=O)c3cccs3)ccc2O1	none (no result: BoNT F protease, Autofluor counter, BoNT A protease, Anthrax LF inh2)
CO[C@@H]1CN(C)C(=O)c2ccc(NS(C)(=O)=O)cc2OC[C@@H](C)N(C(=O)NC(C)C)C[C@@H]1C	none (no result: BoNT F protease, Autofluor counter, BoNT A protease, Anthrax LF inh2)
O=C(C1CCC1)N1[C@@H](CO)[C@@H](c2ccccc2)C12CN(Cc1ccccc1)C2	none (no result: BoNT F protease, Autofluor counter, BoNT A protease, Anthrax LF inh2)
COc1cc(OC)cc(C(=O)Nc2cccc(NC(=O)c3ccccc3)c2)c1	none
COc1ccc(-c2ccc(SCC(=O)N3CCOCC3)nn2)cc1	Autofluor counter 22594
C[C@H](CO)N1C[C@H](C)[C@H](CN(C)Cc2ccccc2)Oc2ccc(NS(=O)(=O)c3cccs3)cc2C1=O	none (no result: BoNT F protease, Autofluor counter, BoNT A protease, Anthrax LF inh2)
Cc1cccc(NC(=S)NCc2ccc3c(c2)cc(C)n3C)c1C	BoNT A protease 47
C/C=C/c1ccc2c(c1)O[C@H](CN(C)Cc1ccncc1)[C@@H](C)CN([C@@H](C)CO)S2(=O)=O	none (no result: BoNT F protease, Autofluor counter, BoNT A protease, Anthrax LF inh2)
CC(C)c1[nH]nc2c1C(c1cccs1)C(C#N)=C(N)O2 (stereo unspecified)	Autofluor counter 20949 (no result: TcdB GH inh)

Compound activity as filed in PubChem.
